Values joined by “and” are separate entries in the source; they are usually repeats but may differ in a detail not shown here. Equal values may be shown once. In all, about 5,500 compounds went through this assay and about 2,000 (36%) were called active. Another 18% or so got no clear call; they are omitted. Cut-off read from the data, not from the text of the source: active = normalized growth mostly below about 0.91 (no sharp cut-off); inconclusive = no clear call, values can overlap the other calls; inactive = mostly above about 0.92. This is one part of the list.
Experiment: chemical genetic growth profiling, strain panel (AID 1159580);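 note: tested at 20 µM; growth read once vehicle control cultures reached saturation at 30 °C; 1 = growth at the plate median or of vehicle wells; lower values mean less growth of the strain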
Conditions: S. cerevisiae deletion strains, growth OD

Measured: normalized growth

CN[C@H](CC(=O)O)C(=O)O
inactive: locus YAL013W, strain DEP1, active compounds read low 0.983 | locus YAL021C, strain ccr4, active compounds read low 0.988 | locus YAL026C, strain drs2, active compounds read low 1.02 | locus YAL030W, strain snc1, active compounds read low 1.01 | locus YBL061C, strain skt5, active compounds read low 1.02 | locus YBR009C, strain hhf1, active compounds read low 1.01 | locus YBR021W, strain FUR4, active compounds read low 1.02 | locus YBR023C, strain chs3, active compounds read low 1.03 | locus YBR171W, strain sec66, active compounds read low 1.01 | locus YBR229C, strain ROT2, active compounds read low 0.998 | locus YBR231C, strain swc5, active compounds read low 1.02 | locus YBR279W, strain paf1, active compounds read low 1.01 | locus YCL011C, strain gbp2, active compounds read low 1.03 | locus YCL016C, strain dcc1, active compounds read low 1.02 | locus YCL029C, strain bik1, active compounds read low 0.985 | locus YCL061C, strain MRC1, active compounds read low 1 | locus YCL069W, strain vba3, active compounds read low 1.01 | locus YCR088W, strain abp1, active compounds read low 1.02 | locus YDL005C, strain med2, active compounds read low 1.03 | locus YDL035C, strain GPR1, active compounds read low 0.989 | locus YDL040C, strain nat1, active compounds read low 1.02 | locus YDL074C, strain BRE1, active compounds read low 1.04 | locus YDL101C, strain DUN1, active compounds read low 0.995 | locus YDL134C, strain PPH21, active compounds read low 0.987 | locus YDL185W, strain tfp1, active compounds read low 0.968 | locus YDL192W, strain arf1, active compounds read low 0.967 | locus YDR001C, strain nth1, active compounds read low 1.03 | locus YDR069C, strain doa4, active compounds read low 1.02 | locus YDR101C, strain arx1, active compounds read low 1.03 | locus YDR137W, strain rgp1, active compounds read low 0.967 | locus YDR159W, strain sac3, active compounds read low 1.03 | locus YDR162C, strain NBP2, active compounds read low 0.964 | locus YDR195W, strain ref2 1.05 | locus YDR297W, strain sur2, active compounds read low 1.02 | locus YDR318W, strain mcm21, active compounds read low 0.98 | locus YDR334W, strain swr1, active compounds read low 1.01 | locus YDR335W, strain msn5, active compounds read low 1.01 | locus YDR388W, active compounds read low 0.972 | locus YDR392W, strain spt3, active compounds read low 0.969 | locus YDR502C, strain sam2, active compounds read low 0.989 | locus YEL003W, strain gim4, active compounds read low 1.01 | locus YEL037C, strain rad23, active compounds read low 1.02 | locus YEL061C, strain CIN8 (second series), active compounds read low 1.03 | locus YEL061C, strain CIN8, active compounds read low 0.994 | locus YER015W, strain faa2, active compounds read low 1.02 | locus YER016W, strain bim1, active compounds read low 1.02 | locus YER110C, active compounds read low 0.945 | locus YER111C, strain swi4, active compounds read low 1.02 | locus YER155C, strain BEM2 (second series), active compounds read low 1.06 | locus YER155C, strain BEM2, active compounds read low 1 | locus YER167W, strain BCK2, active compounds read low 0.998 | locus YFR010W, strain ubp6, active compounds read low 1.03 | locus YGL078C, strain dbp3, active compounds read low 0.975 | locus YGL086W, strain mad1, active compounds read low 1.02 | locus YGL167C, strain pmr1, active compounds read low 1.01 | locus YGL173C, strain kem1, active compounds read low 1.01 | locus YGL227W, strain vid30, active compounds read low 1.03 | locus YGL240W, strain doc1, active compounds read low 1.04 | locus YGL248W, strain PDE1, active compounds read low 0.996 | locus YGL253W, strain hxk2, active compounds read low 1.02 | locus YGR135W, strain pre9, active compounds read low 0.923 | locus YGR252W, strain gcn5, active compounds read low 0.979 | locus YHR013C, strain ard1, active compounds read low 1.04 | locus YHR027C, strain rpn1, active compounds read low 1.02 | locus YHR030C, strain SLT2, active compounds read low 0.991 and 1.03 | locus YHR079C, strain IRE1 (second series), active compounds read low 0.992 | locus YHR079C, strain IRE1, active compounds read low 1.04 | locus YHR094C, strain hxt1, active compounds read low 0.981 | locus YHR129C, strain ARP1, active compounds read low 0.995 | locus YHR142W, strain chs7, active compounds read low 1.03 | locus YHR200W, strain rpn10, active compounds read low 0.98 | locus YIL066C, strain RNR3, active compounds read low 1 | locus YIL073C, strain SPO22, active compounds read low 0.913 | locus YIL125W, strain kgd1, active compounds read low 1 | locus YIR030C, strain dcg1, active compounds read low 0.983 | locus YJL092W, strain hpr5, active compounds read low 1.01 | locus YJL095W, strain BCK1 (second series), active compounds read low 1.02 | locus YJL095W, strain BCK1, active compounds read low 1.01 and 1.06 | locus YJL115W, strain asf1, active compounds read low 1.03 | locus YJL129C, strain trk1, active compounds read low 1.09 | locus YJL134W, strain LCB3, active compounds read low 0.993 | locus YJL154C, strain vps35, active compounds read low 1.02 | locus YJL164C, strain tpk1, active compounds read low 0.998 | locus YJL166W, strain qcr8, active compounds read low 1.03 | locus YJL168C, strain set2, active compounds read low 0.98 | locus YJL187C, strain SWE1 (second series), active compounds read low 1 | locus YJL187C, strain SWE1, active compounds read low 1.01 | locus YJR043C, strain POL32, active compounds read low 1

— PubChem BioAssay AID1159580 (chemical genetic matrix, 2015)
